# Inconclusive results are not listed. Where a call stands in place of a potency, no number is given. More than one record can exist for a structure, and the calls need not agree. The source made the active and inactive calls. Calls follow the shape of the dose curve; as a rule, active = well fitted curve in the direction sought with a large enough effect; inconclusive = small, poorly fitted or top-dose-only effect, or another doubt; inactive = no such curve, though single readings can be large; an effect the other way counts as inactive or inconclusive.
# Tests used:
# [1] = target: Glutathione peroxidase 1 (Homo sapiens) (UniProt P07203); experiment: Primary qHTS Assay for Inhibitors of Recombinant Selenoprotein Glutathione Peroxidase 1 (GPX1) (AID 1845191); also: nearly all actives have a fitted effect of over 65% in size; also: potency is read from the fitted curve at half-maximal effect
# Method in brief: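 NADPH consumption tracked by fluorescence at 340/450 nm between t=0 and t=15 min, room temperature. Final mix: 10 nM GPX1, 100 nM glutathione reductase, 1 mM GSH, 0.5 mM NADPH, 0.5 mM cumene hydroperoxide, 0.01% BSA; 30 min compound–enzyme preincubation.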
# [2] = target: Phospholipid hydroperoxide glutathione peroxidase GPX4 (Homo sapiens) (UniProt P36969); experiment: Primary qHTS Assay for Inhibitors of Recombinant Selenoprotein Glutathione Peroxidase 4 (GPX4) (AID 1845192); also: nearly all actives have a fitted effect of over 65% in size
# Method in brief: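 NADPH consumption followed by fluorescence at 340/450 nm, t=0 and after 15 min at room temperature. Reaction started with cumene hydroperoxide (0.5 mM final) after 30 min compound–GPX4 preincubation; final 200 nM GPX4, 100 nM GR, 1 mM GSH, 0.5 mM NADPH.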
# [3] = Primary fluorescence-based thiol-reactive (MSTI) qHTS assay for identification of artifact compounds. (AID 1845221); also: nearly all actives have a fitted effect of over 65% in size; also: potency is read from the fitted curve at half-maximal effect
# Method in brief: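 Compounds were incubated 1 h at room temperature in the dark with the MSTI probe (4 uM) in PBS pH 7.4, 2% DMSO. Signals were normalized between Acetyl-MSTI and MSTI.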
# [4] = system: Nanoluciferase (engineered Oplophorus gracilirostris luciferase); experiment: Primary Nanoluciferase (NLuc) qHTS assay for identification of artifact compounds. (AID 1845222);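 also: NLuc secreted into diluted conditioned medium of S16 cells; series mostly up to about 54 µM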
# Method in brief: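 NLuc from S16 cell medium (1:55) plus test compounds, 15 min, room temperature. Luminescence after Nano-Glo (1:100) addition, 5 min.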
# [5] = Primary redox qHTS assay for identification of artifact compounds. (AID 1845223)
# Method in brief: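 Redox-cycling detection via DTT (250 uM final) oxidation coupled to Amplex Red (25 uM)/HRP (250 mU/mL) in HBSS. 15 min preincubation plus 30 min after DTT, room temperature. Ex/Em 525/598 nm; 4-parameter Hill fit against DMSO and 10 uM DA3003.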
# [6] = Quantitative High-Throughput drug screen in 47 multiple myeloma cell lines against the NCATS MIPE library collection: FR4_PLB cell viability assay (AID 1918924; also: nearly all actives have a fitted effect of over 35% in size; also: potency is read from the fitted curve at half-maximal effect)
# Method in brief: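 Approved and investigational drugs from MIPE 4.0 were added by pin tool to 500 cells per well. After 48 hours at 37C, ATP-based CellTiter-Glo luminescence indicated remaining viability.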
# [7] = Quantitative High-Throughput drug screen in 47 multiple myeloma cell lines against the NCATS MIPE library collection: EJM_DSMZ cell viability assay (AID 1918926; also: nearly all actives have a fitted effect of over 30% in size; also: potency is read from the fitted curve at half-maximal effect)
# Method in brief: (§1)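 We plated 500 myeloma cells per well, pinned in MIPE 4.0 compounds, and incubated for 48 hours at 37C. ATP was then quantified with CellTiter-Glo, with DMSO and media-only wells defining 100% and 0%.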
# [8] = Quantitative High-Throughput drug screen in 47 multiple myeloma cell lines against the NCATS MIPE library collection: AMO1_DSMZ cell viability assay (AID 1918927; also: nearly all actives have a fitted effect of over 30% in size; also: potency is read from the fitted curve at half-maximal effect)
# Method in brief: as §1
# [9] = Quantitative High-Throughput drug screen in 47 multiple myeloma cell lines against the NCATS MIPE library collection: ARP1_JJKsccF8 cell viability assay (AID 1918928; also: nearly all actives have a fitted effect of over 40% in size; also: potency is read from the fitted curve at half-maximal effect)
# Method in brief: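 500 cells/well; MIPE 4.0 library pinned in; 48 h, 37 °C, 5% CO2; CellTiter-Glo ATP luminescence. Controls: DMSO = 100% viability, medium only = 0%.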
# [10] = target: Luciferin 4-monooxygenase (Photinus pyralis) (UniProt P08659); experiment: Primary firefly luciferase (FLuc) qHTS assay for identification of artifact compounds. (AID 1845220); also: nearly all actives have a fitted effect of over 60% in size
# Method in brief: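 FLuc 10 nM; luciferin 10 uM; ATP 10 uM; Tris-acetate pH 7.6, Mg-acetate 10 mM; 15 min RT preincubation; 5 min reaction; luminescence.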
# [11] = Quantitative High-Throughput drug screen in 47 multiple myeloma cell lines against the NCATS MIPE library collection: Delta47_JCRB cell viability assay (AID 1918925; also: nearly all actives have a fitted effect of over 45% in size; also: potency is read from the fitted curve at half-maximal effect)
# Method in brief: as §1
# Sequence of Phospholipid hydroperoxide glutathione peroxidase GPX4 (Homo sapiens) (P36969 whole entry, looked up): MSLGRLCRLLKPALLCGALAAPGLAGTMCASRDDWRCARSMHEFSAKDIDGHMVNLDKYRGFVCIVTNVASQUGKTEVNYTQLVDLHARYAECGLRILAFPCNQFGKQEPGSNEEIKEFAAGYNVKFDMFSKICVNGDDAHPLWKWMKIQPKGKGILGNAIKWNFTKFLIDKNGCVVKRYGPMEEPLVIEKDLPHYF
# Sequence of Glutathione peroxidase 1 (Homo sapiens) (P07203 whole entry, looked up): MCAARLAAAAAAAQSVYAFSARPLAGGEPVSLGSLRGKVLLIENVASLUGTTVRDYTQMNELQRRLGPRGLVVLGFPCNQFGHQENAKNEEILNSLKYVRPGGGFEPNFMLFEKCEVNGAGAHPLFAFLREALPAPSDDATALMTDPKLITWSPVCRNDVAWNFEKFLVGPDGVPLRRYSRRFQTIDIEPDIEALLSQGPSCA
Compound,Potency [1],Potency [2],Potency [3],outcome [4],outcome [5],Potency [6],Potency [7],Potency [8],Potency [9],Potency [10],Potency [11]
Cc1cc(SCc2sc(-c3ccc(C(F)(F)F)cc3)nc2C)ccc1OCC(=O)O,20.2 µM (active) and inactive,inactive,inactive,inactive,inactive,inactive,inactive,inactive,inactive,,
COc1cccc2cc(-c3nc(C4CCC(C(=O)O)CC4)n4ncnc(N)c34)[nH]c12 (stereo not given),inactive,inactive,26.7 µM (active),inactive,,0.187 µM (active),0.187 µM (active),0.372 µM (active),0.662 µM (active),inactive,0.469 µM (active)
C[C@H](NC(=O)Cc1cc(F)cc(F)c1)C(=O)N[C@@H]1C(=O)N(C)c2ccccc2-c2ccccc21,inactive,inactive,inactive,inactive,inactive,,,,,inactive,7.43 µM (active)
Clc1ccc(Nc2nnc(Cc3ccncc3)c3ccccc23)cc1,inactive,inactive,inactive,inactive,inactive,inactive,18.7 µM (active),inactive,,inactive,
CC1(C)CNc2cc(NC(=O)c3cccnc3NCc3ccncc3)ccc21,inactive,inactive,,inactive,inactive,,2.64 µM (active),inactive,,,inactive
CCC(=O)N[C@H]1CC[C@H](C(=O)N(C)c2ccc(-c3nc4ccccc4o3)cc2)C1,inactive,inactive,,,,,16.6 µM (active),11.8 µM (active),,,8.33 µM (active)
O=c1ncn2nc(Sc3ccc(F)cc3F)ccc2c1-c1c(Cl)cccc1Cl,inactive,inactive,,,,inactive,,18.7 µM (active),,,
Cc1c(C)c2c(c(C)c1O)CCC(C)(COc1ccc(CC3SC(=O)NC3=O)cc1)O2 (stereo not given),inactive,inactive,,,,inactive,inactive,,inactive,,
OCCC#Cc1nc(-c2ccc(F)cc2)c(-c2ccncc2)n1CCCc1ccccc1,inactive,inactive,,,,,,23.5 µM (active),,,13.2 µM (active)
CCc1ccc(CCOc2ccc(CC3SC(=O)NC3=O)cc2)nc1 (stereo not given),inactive,inactive,,,,inactive,,inactive,,,
Cc1cccc(-c2nn(C(=S)Nc3ccccc3)cc2-c2ccnc3ccccc23)n1,inactive,,,,,inactive,11.8 µM (active),inactive,,,16.6 µM (active)
CCn1c(-c2nonc2N)nc2c(C#CC(C)(C)O)ncc(OC[C@H]3CCCNC3)c21,inactive,inactive,,,,14.8 µM (active),,,0.59 µM (active),,0.0469 µM (active)
COc1ccc(-c2c(-c3ccc(O)cc3O)n[nH]c2C)cc1,inactive,,,,,,,42.9 µM (active),,,
CCOc1cc(N2CCC(O)CC2)ccc1Nc1ncc2c(n1)N(C)c1ccccc1C(=O)N2C,inactive,inactive,,,,11.8 µM (active),,1.32 µM (active),,,4.18 µM (active)
N#CC[C@H](C1CCCC1)n1cc(-c2ncnc3[nH]ccc23)cn1,25.5 µM (active),,inactive,inactive,inactive,,7.43 µM (active),6.62 µM (active),inactive,inactive,
Fc1ccc(Cl)cc1-c1nc(Nc2ccncc2)c2nccnc2n1,inactive,inactive,,,,inactive,8.33 µM (active),5.26 µM (active),,,
COc1ccc(CC2=NN3C([C@@H](CCc4ccccc4)[C@@H](C)O)=NC(C)C3C(=O)N2)cc1OC (stereo not given in full),inactive,inactive,,,,inactive,inactive,inactive,,,
O=C(Nc1cccnc1)N1CCC(Cc2cccc(Oc3ccc(C(F)(F)F)cn3)c2)CC1,,inactive,inactive,inactive,inactive,16.6 µM (active),18.7 µM (active),9.35 µM (active),18.7 µM (active),inactive,9.35 µM (active)
Nc1ncnc2nc(-c3ccc(N4CCOCC4)nc3)cc(-c3cccc(Br)c3)c12,,inactive,,,,,,,,,
